RORgamma inh = inhibitors of mouse ROR gamma transcriptional activity. P51450. Drosophila S2 Gal4-RORgamma UAS-luciferase reporter, 20 h. Potency, µM (highest dose often 53.6 µM), inactives show at the top dose activity change, negative = inhibition, usual class: inhibitors. 310,000 compounds, 5.4% hits; note: potency is the fitted concentration of half-maximal effect; nearly all actives have a fitted effect of over 60% in size
Target sequence (P51450 whole entry, looked up, the tested form may be a part): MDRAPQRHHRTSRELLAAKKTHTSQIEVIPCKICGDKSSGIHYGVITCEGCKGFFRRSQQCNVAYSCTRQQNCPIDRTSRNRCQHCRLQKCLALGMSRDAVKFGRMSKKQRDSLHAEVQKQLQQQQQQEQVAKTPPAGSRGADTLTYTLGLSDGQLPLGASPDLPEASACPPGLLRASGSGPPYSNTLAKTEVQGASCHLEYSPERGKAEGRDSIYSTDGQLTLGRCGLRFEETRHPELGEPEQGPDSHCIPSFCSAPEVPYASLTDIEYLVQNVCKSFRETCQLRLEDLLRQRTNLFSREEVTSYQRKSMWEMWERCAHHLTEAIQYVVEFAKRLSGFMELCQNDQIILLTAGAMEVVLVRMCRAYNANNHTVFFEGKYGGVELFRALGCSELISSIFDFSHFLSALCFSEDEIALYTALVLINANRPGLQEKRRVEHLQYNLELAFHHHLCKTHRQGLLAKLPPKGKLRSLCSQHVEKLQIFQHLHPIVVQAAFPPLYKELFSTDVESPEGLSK
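Drosophila Schneider cells stably carrying a metallothionein-driven Gal4 DBD–ROR gamma fusion and a UAS-Photinus luciferase reporter were exposed to compound for 1 hr, then induced with copper sulfate (700 uM final) for 20 hr at ambient temperature before luminescence reading.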
VP16 counter = inhibits Gal4-VP16 luciferase reporter, ROR gamma counter-screen; Drosophila S2 Gal4-VP16 UAS-luciferase, luminescence, 20 h; Potency, µM (highest dose often 53.6 µM), for the others: at the top dose activity, negative = inhibition, hits mostly inhibitors; 310,000 compounds, 3.5% hits; AID 2546;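 note: Gal4-VP16 expression switched on by copper sulfate through the metallothionein promoter; potency is the fitted concentration of half-maximal effect; nearly all actives have a fitted effect of over 50% in size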
TDP1 cell noCPT = qHTS for Inhibitors of human tyrosyl-DNA phosphodiesterase 1 (TDP1): qHTS in cells in absence of CPT | DT40 Tdp1-/- hTDP1 cells, no CPT, ATP luminescence, 48 h | Potency, µM (series often up to 46.2 µM), for inactives: at the top dose activity change, negative = growth inhibition, usual class: inhibitors | 420,000 compounds, 15% hits | AID 686978, 2013; note: potency is the fitted concentration of half-maximal effect; nearly all actives have a fitted effect of over 55% in size
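Camptothecin absent (DMSO only). Human TDP1-complemented DT40 knockout cells, 400 cells/well, 37 °C for minimum 48 hr; ATP measured via CellTiter-Glo, 30 min dark incubation, luminescence.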
TDP1 cell CPT = growth inhibition of DT40 Tdp1-/-;hTDP1 cells with camptothecin (screen for TDP1 inhibitors) | 420,000 compounds, 12% hits | chicken DT40 Tdp1-/-;hTDP1 cells + 20 nM CPT, ATP luminescence, 48 h | Potency, µM (titrated, usually from 46.2 µM), inactives show at the top dose activity change, negative = growth inhibition, usual class: inhibitors | AID 686979; note: potency is the fitted concentration of half-maximal effect; nearly all actives have a fitted effect of over 55% in size
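Cell growth measured by CellTiter-Glo luminescence after a minimum 48 h, 37 C compound exposure with 20 nM CPT in Tdp1-knockout DT40 cells stably expressing hTDP1, seeded 400/well; qHTS titration format.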
ELG1 DNA repair = inhibitors of ELG1-dependent DNA repair in HEK293T cells. HEK293T ELG1-luciferase reporter, luminescence, 16 h; DNA damage induced by 5-fluorouridine. Potency, µM (top dose mostly 46.1 µM), inactives show at the highest dose activity change, negative = inhibition, usual class: inhibitors. 330,000 compounds, 2.3% hits; note: potency is the fitted concentration of half-maximal effect; nearly all actives have a fitted effect of over 55% in size
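DMSO vehicle served as the neutral condition. Each well held 2,000 cells given 5-fluorouridine plus compound; after 16 hr at 37 °C/5% CO2, ONE-Glo was added and luciferase measured 30 min later.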
IL1B secr inh = inflammasome signaling inhibition, IL-1 beta readout. activity change, % at 57.5 µM. 360,000 compounds, 4.7% hits. THP-1 LPS/ATP IL-1B secretion, AlphaLISA, 16 h; active compounds read low; in the data active = activity change below about -50%; inconclusive = mostly about -30% to -49%
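THP-1 cells pretreated 1 hr with compounds (up to 57.5 uM final), then stimulated with LPS (250 ng/mL final) plus ATP (1.25 mM final); secreted IL-1B measured by AlphaLISA after 16 hr, decreased signal indicating inhibition.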
The depositor's hits bear a star; ? = inconclusive; . = no result given; [ ] = another dose, or the depositor's remark. Rows were chosen to be rich in hits. Some 21% of all compounds tested hit in one or more screens of this group. Unless noted, calls come from the whole dose curve; as a rule, active = well fitted curve in the direction sought with a large enough effect; inconclusive = small, poorly fitted or top-dose-only effect, or another doubt; inactive = no such curve, though single readings can be large; an effect the other way counts as inactive or inconclusive. % is set by controls: 0 for no effect and ±100 for the full control effect.

SMILES	RORgamma inh	VP16 counter	TDP1 cell noCPT	TDP1 cell CPT	ELG1 DNA repair	IL1B secr inh
COc1ccnc(NCc2cccnc2)c1C#N	1%	1%	29µM*	3%	15%	15
CC(C)(C)c1ccc(OCCC(=O)Nc2cccc(S(=O)(=O)N3CCOCC3)c2)cc1	.	.	?	?	1%	15
CCN(C(=O)CN1C(=O)c2ccccc2Sc2ccc(C(=O)OC)cc21)c1cccc(C)c1	.	.	23µM*	?	.	.
COC(=O)c1ccccc1NC(=O)c1cn(-c2ccc(C)c(C)c2)c(=O)c2ccccc12	41%	2%	23µM*	?	9.2µM*	0
COCCN1CCN(C(=O)c2cnn(-c3nccc(-c4ccccc4F)n3)c2-c2ccco2)CC1	.	.	-15%	10%[9.04 µM]	.	.
C[C@H](NC(=O)c1nc[nH]c1C(=O)N[C@@H](CCCCN)C(=O)OC(C)(C)C)C(=O)OC(C)(C)C	.	.	-13%	-1%	?	-3
CCOc1ccc(NC(=O)CSc2ncc3c(n2)-c2ccccc2N(C)S3(=O)=O)cc1	.	.	6%	0%	.	.
CC1(C(=O)N2CCC(CC3CC(c4cccc(Br)c4)=NO3)(C(=O)NCC3CCCCC3)CC2)CC1 (stereo not drawn)	29%	8%	18µM*	18µM*	?	?
COc1cc2c(cc1OC)C(Nn1cnnc1)=NC1(CCCC1)C2	-8%	-2%	7%	-2%	?	-12
COCCCNC(=O)C1CCN(C(=O)c2cc3sccc3n2Cc2ccc(Cl)cc2)CC1	.	.	21µM*	13µM*	.	.
O=C(Nc1ccc(C(=O)O)cc1)/C(=C\c1ccc([N+](=O)[O-])cc1)NC(=O)c1ccc(Br)cc1	7%	-11%	-11%	3%	-6%	-9
CNc1c(N)c(=O)oc2ccccc12	12%	-6%[10 µM]	-15%	-5%	?	11
CCOc1ccc(CC(=O)Nc2ccc(S(=O)(=O)N3CCCC3)cc2)cc1	9%	-3%	15µM*	?	-16%	11
COc1ccc(C)cc1NC(=O)n1ncc2c(C)cccc21	5%	-18%	?	-20%	8%	9
COCCN1C(=O)CCC1(C)C(=O)Nc1ccc2ccccc2c1 (stereo not drawn)	.	.	16%	0%	.	20
O=C(Nc1ccccc1)c1cc(C2CCCN(C(=O)CCc3ccccc3)C2)on1 (stereo not drawn)	.	.	?	26µM*	.	7
CC[C@]12c3[nH]c4cc(CCC(=O)N(C)C)ccc4c3CCN1C(=O)[C@@H](CC(=O)NC/C=C(\C)CCC=C(C)C)C[C@@H]2C(=O)N1CCN(C(=O)c2ccco2)CC1	.	.	5.8µM*	10µM*	?	0
O=C(CSc1nnc2sc3ccccc3n12)NCc1ccco1	9%	0%	13µM*	?	?	31
OC1(c2cccnc2)CCN(Cc2ccc3c(c2)CN(Cc2cccc(C(F)(F)F)c2)CCO3)CC1	.	.	26µM*	-22%[9.04 µM]	.	.
CC1=C(C(=O)OC2CCCCCC2)C(c2cccc(Cl)c2)CC(=O)N1 (stereo not drawn)	.	.	18µM*	18µM*	.	.
O=C(C[n+]1ccccc1Br)c1ccc(-c2ccccc2)cc1	.	.	-28%	?	.	.
COc1cc(/C=C(/C#N)C(=O)NCCc2c[nH]c3ccccc23)ccc1OCc1ccccc1F	-17%	-3%	?	12µM*	?	10
CC(C)(C)OC(=O)CNC(=O)c1[nH]cnc1C(=O)N[C@@H](Cc1ccccc1)C(=O)OC(C)(C)C	?	13µM*	?	?	?	0
O=C1C=C[C@@H](O)[C@H]2[C@@H]3C(=O)N(Cc4ccccc4)C(=O)[C@@H]3CC[C@H]12	2%[10 µM]	-3%[10 µM]	.	.	.	.
CC(=O)C[C@@H](O)CC(=O)[C@H]1OC(=O)[C@H](C)CCCCc2ccccc21	.	.	1%	-1%	5%	24

Compound activity: PubChem, National Center for Advancing Translational Sciences (NCATS)
